Each structure is given as a SMILES string. Hit rate of the full screen: of about 420,000 compounds, about 50,000 (12%) were called active. About 26% were inconclusive and are not listed. Shown is part of a subset that was picked to be rich in actives. Unmarked numbers belong to inactive results. The call rests on the fitted dose curve; in most records, active means well fitted inhibition curve with a large enough effect; inconclusive means small, poorly fitted or top-dose-only effect; inactive means flat fitted curve, though single readings scatter.
On the % scale 0 is the no-effect control and ±100 the full control effect; potency means the concentration at half of the fitted maximal effect.

The assay can be described thus: qHTS for Inhibitors of human tyrosyl-DNA phosphodiesterase 1 (TDP1): qHTS in cells in presence of CPT. Further: nearly all actives have a fitted effect of over 55% in size. The note with it: chicken DT40 Tdp1-/-;hTDP1 cells + 20 nM CPT, ATP luminescence, 48 h; series mostly up to 46.2 µM; activity change, negative = growth inhibition: at the top concentration. A digest of the protocol: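 Chicken DT40 Tdp1-/- cells complemented with human TDP1, 400 cells/well, exposed to compounds plus 20 nM camptothecin for at least 48 h at 37 C; viability read as ATP content by CellTiter-Glo luminescence.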
On the technique in general: qHTS replaces the single test concentration by a dilution series.
As to `O=C(NN=Cc1ccc(N2CCOCC2)cc1)c1cc2ccccc2cc1O`, the “activity change, negative = growth inhibition” value was -27.4%.

As to `COc1cc(OC)c2c(c1)OC(=O)CC2c1cc(OC)c(OC)c(OC)c1` (centres undefined), the “activity change, negative = growth inhibition” value is -9.46%. For the compound `O=C(O)C1=CCCN(CCON=C(c2ccccc2)c2ccccc2)C1`, the Potency entry was “inactive”. Take `Cc1ccc(C)c(S(=O)(=O)N2CCN(c3ncnc4sccc34)CC2)c1`: the Potency is 11.6 µM (active).

For `O=C(Nc1ccc(N2CCOCC2)cc1)c1cccc2c(-c3ccc(F)c(F)c3)coc12`, the “activity change, negative = growth inhibition” value is -58.3%. Still for that read-out and setting: as for `Cc1ccc(COc2ccc(/C=N/NC(=O)CN3CCCCC3)cc2)cc1`, the figure is 4.47%; as for `O=C(NCc1ccco1)c1ccc(NS(=O)(=O)c2cccc([N+](=O)[O-])c2)cc1`, -13.8%. Take `CCOC(=O)N1CCN(C(=O)c2ccc(S(=O)(=O)c3ccc(C)cc3)c(NC(C)=O)c2)CC1`: the “activity change, negative = growth inhibition” value is 0.336%. On the same count and under the same terms, as for `COc1cccc(N2C(=O)CC(N3CCc4ccccc4C3)C2=O)c1` (centres undefined), the figure is -2.6%.

On to `CCC(=O)Nc1ccc(C)cc1-c1nc2ccccc2n(Cc2ccccc2)c1=O`, for which the “activity change, negative = growth inhibition” value is -11.9%.

As to `CC1Cc2cc(S(=O)(=O)CCC(=O)NCc3ccc(Cl)cc3)ccc2N1C(=O)C1CC1` (centres undefined), the Potency was 3.66 µM (active). With `Brc1ccc(-c2csc(N/N=C/c3cccnc3)n2)cc1`, the “activity change, negative = growth inhibition” value is -25%. For the compound `CN(CCO)C(=O)c1nc[nH]c1C(=O)N(C)Cc1ccccc1`, the “activity change, negative = growth inhibition” value is -26.5%. On to `Cc1cc(C)c2c(c1)cc(C)c1nnc(SCC(=O)Nc3cc(C)on3)n12`, for which the Potency was 8.2 µM (active). In the case of `Cc1ccc(/C=N/NC(=O)COc2ccccc2-c2ccccc2)cc1`, the Potency was 0.164 µM (active). Take `C=CCC(C(=O)c1ccccc1)[N+](C)(C)CC=C` (centres undefined): the “activity change, negative = growth inhibition” value is 1.64%. On the same count and under the same terms, as for `COc1cccc(NC(=O)Cn2c(=O)cc(C)c3c(C)nn(-c4cccc(F)c4)c32)c1`, the figure is -23.6%; as for `Cc1c(CCNC(=O)c2ccc(C(F)(F)F)cc2)sc2nc(-c3ccc(F)cc3)nn12`, -7.8%; as for `COC(CNC(=O)c1ccc2c(c1)ncn2-c1cc(C)cc(C)c1)OC`, 14%. With `COc1cc(NC(=S)NNC(=O)CC(C)C)c(OC)cc1Cl`, the “activity change, negative = growth inhibition” value is -18.9%. In the case of `Cn1c(=O)n(C)c2cc(S(=O)(=O)Nc3ccc(F)cc3)ccc21`, the Potency was 16.4 µM (active). With `Cc1ccn2cc(C(=O)NC3CCN(Cc4ccccc4)CC3)nc2c1`, the “activity change, negative = growth inhibition” value is -22.4%. Same read-out and setting: as for `CC(C)C12CN3CC(C(C)C)(CN(C1)C3c1ccc(OCc3ccccc3)cc1)C2=O` (centres undefined), the figure is 0.582%; as for `NNC(=O)C1CCCn2c1nc1sc3c(c1c2=O)CCCC3` (centres undefined), 8.97%.

Consider `CC(C)Cc1cc(C(=O)NCCc2ccccc2)no1`, for which the “activity change, negative = growth inhibition” value is -26.4%. Regarding `O=C(NCC1CCCO1)/C(=C/c1ccc(Cl)cc1)NC(=O)c1ccccc1` (centres undefined), the “activity change, negative = growth inhibition” value is -17.3%. Same read-out and setting: as for `S=c1[nH]nc(NCCc2ccccc2)s1`, the figure is -3.43%.

For `O=C(CO/N=C/c1ccccc1O)NNC(=O)c1ccccc1Cl`, the Potency is 0.461 µM (active). Consider `Cc1ccc2[nH]c(C)c(CCNC(=O)NC3CCCCC3)c2c1`, for which the “activity change, negative = growth inhibition” value was -20.3%. Regarding `O=C(Nc1ccccc1)N1CCC(C(=O)N2CCN(Cc3ccccc3)CC2)CC1`, the “activity change, negative = growth inhibition” value was -23.9%. On the same count and under the same terms, as for `CNC(=O)C1CCN(S(=O)(=O)c2c(C)noc2/C=C/c2cccc(C)c2)CC1`, the figure is -10.1%. Regarding `O=C(CC1C(=O)NCCN1CC(c1ccccc1)c1ccccc1)NCC1CCOCC1` (centres undefined), the “activity change, negative = growth inhibition” value is -13%. The same measure, in the same setting: as for `CCC(C)(C)n1nnnc1C(c1ccc(OC)c(OC)c1)N1CCN(C(=O)c2ccco2)CC1` (centres undefined), the figure is 1.48%; as for `COc1ccc(OC)c(NC(=O)c2sc3nc(C)cc(C)c3c2N)c1`, -1.45%.

With `N#CC1(Nc2ccc3c4c(cccc24)CC3)CCCCC1`, the “activity change, negative = growth inhibition” value is -7.33%. Same read-out and setting: as for `C=CCn1c(SCC(=O)c2c(N)n(C)c(=O)n(C)c2=O)nc2sc(CC)cc2c1=O`, the figure is -8.2%; as for `CC(=O)c1ccc(NC(=O)C(C)N(C)CC(=O)Nc2ccccc2Cl)cc1` (centres undefined), -5.9%.

As for `Cc1cccc(/C=N/NC(=O)CNc2cccc3ccccc23)n1`, the Potency was 18.4 µM (active). With `Cc1cc(C(C)(C)C)oc1C(=O)N(CC(=O)NC1CCCC1)Cc1ccc(Cl)cc1`, the Potency was 9.2 µM (active). As for `Oc1ccc(Br)cc1C=Nc1ccc2[nH]ncc2c1`, the “activity change, negative = growth inhibition” value was -6.55%.

On to `CCc1nnc(NC(=O)CCCSc2nc3ccccc3[nH]2)s1`, for which the “activity change, negative = growth inhibition” value is 10.8%. On the same count and under the same terms, as for `CC(C)C(C(=O)NCc1ccco1)N(CC1CCCO1)C(=O)CNS(=O)(=O)c1ccc(F)cc1` (centres undefined), the figure is 1.31%; as for `O=C1N/C(=C/c2cccs2)C(=O)N1Cc1ccc(F)cc1`, -8.67%; as for `COc1cccc(CC(=O)N2CCCC(CCC(=O)N3CCN(c4ccccn4)CC3)C2)c1` (centres undefined), -6.11%. As to `Cn1nc(C(F)(F)F)c2cc(C(=O)N3CCOCC3)sc21`, the “activity change, negative = growth inhibition” value is 6.01%. Consider `O=C(O)C1=C/C(=C/C=[N+]2c3cc(O)c(O[C@H]4OC(CO)[C@@H](O)[C@@H](O)[C@@H]4O)cc3C[C@@H]2C(=O)[O-])C[C@H](C(=O)O)N1` (some centres undefined), for which the “activity change, negative = growth inhibition” value was 1.31%. Same read-out and setting: as for `Cc1nc2ccc(C(=O)N3CCN(c4ccccc4)CC3)cc2s1`, the figure is -6.74%; as for `COc1cccc(/C=C/C(=O)OCC(=O)N2CCN(c3ccccc3)CC2)c1`, -21.8%; as for `C[C@H](NC(=O)c1ccccc1Cl)C(=O)OCCOc1cccc(Cl)c1`, -17.7%.
